Experimental data from PubChem BioAssay AID1159580 (chemical genetic matrix, 2015).
Values joined by “and” are separate entries in the source; they are usually repeats but may differ in a detail not shown here. Equal values may be shown once. The campaign covered roughly 5,500 compounds. About 2,000 (36%) were called active. Not shown: some 18% with an inconclusive outcome. Rule as the data show it: active = normalized growth mostly below about 0.91 (no sharp cut-off); inconclusive = no clear call, values can overlap the other calls; inactive = mostly above about 0.92. Some of the results follow.

Test: chemical genetic growth profiling, strain panel (AID 1159580);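 also: tested at 20 µM; growth read once vehicle control cultures reached saturation at 30 °C; 1 = growth at the plate median or of vehicle wells; lower values mean less growth of the strain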
Conditions: S. cerevisiae deletion strains, growth OD

CC1=CC2C(CC1=O)C(C)=CCC2C(C)C (stereo unspecified)
normalized growth (locus YAL021C, strain ccr4, stronger effect = lower value): 1.02 (inactive) | normalized growth (locus YAL026C, strain drs2, stronger effect = lower value): 0.996 (inactive) | normalized growth (locus YAL030W, strain snc1, stronger effect = lower value): 1 (inactive) | normalized growth (locus YBL061C, strain skt5, stronger effect = lower value): 1.02 (inactive) | normalized growth (locus YBR009C, strain hhf1, stronger effect = lower value): 0.98 (inactive) | normalized growth (locus YBR021W, strain FUR4, stronger effect = lower value): 0.923 (inactive) | normalized growth (locus YBR023C, strain chs3, stronger effect = lower value): 0.992 (inactive) | normalized growth (locus YBR171W, strain sec66, stronger effect = lower value): 1 (inactive) | normalized growth (locus YBR229C, strain ROT2, stronger effect = lower value): 1.01 (inactive) | normalized growth (locus YBR231C, strain swc5, stronger effect = lower value): 0.998 (inactive) | normalized growth (locus YBR279W, strain paf1, stronger effect = lower value): 1 (inactive) | normalized growth (locus YCL011C, strain gbp2, stronger effect = lower value): 1.01 (inactive) | normalized growth (locus YCL016C, strain dcc1, stronger effect = lower value): 1.01 (inactive) | normalized growth (locus YCL029C, strain bik1, stronger effect = lower value): 0.976 (inactive) | normalized growth (locus YCL061C, strain MRC1, stronger effect = lower value): 0.991 (inactive) | normalized growth (locus YCL069W, strain vba3, stronger effect = lower value): 1.01 (inactive) | normalized growth (locus YCR088W, strain abp1, stronger effect = lower value): 1 (inactive) | normalized growth (locus YDL005C, strain med2, stronger effect = lower value): 1.02 (inactive) | normalized growth (locus YDL035C, strain GPR1, stronger effect = lower value): 0.96 (inactive) | normalized growth (locus YDL040C, strain nat1, stronger effect = lower value): 1.01 (inactive) | normalized growth (locus YDL074C, strain BRE1, stronger effect = lower value): 0.902 (inactive) | normalized growth (locus YDL101C, strain DUN1, stronger effect = lower value): 0.966 (inactive) | normalized growth (locus YDL185W, strain tfp1, stronger effect = lower value): 0.83 (active) | normalized growth (locus YDL192W, strain arf1, stronger effect = lower value): 0.769 (active) | normalized growth (locus YDR001C, strain nth1, stronger effect = lower value): 0.996 (inactive) | normalized growth (locus YDR069C, strain doa4, stronger effect = lower value): 1.02 (inactive) | normalized growth (locus YDR101C, strain arx1, stronger effect = lower value): 0.929 (inactive) | normalized growth (locus YDR137W, strain rgp1, stronger effect = lower value): 0.896 (inactive) | normalized growth (locus YDR159W, strain sac3, stronger effect = lower value): 1.01 (inactive) | normalized growth (locus YDR162C, strain NBP2, stronger effect = lower value): 0.92 (inactive) | normalized growth (locus YDR195W, strain ref2): 0.977 (inactive) | normalized growth (locus YDR297W, strain sur2, stronger effect = lower value): 1.02 (inactive) | normalized growth (locus YDR318W, strain mcm21, stronger effect = lower value): 0.946 (inactive) | normalized growth (locus YDR334W, strain swr1, stronger effect = lower value): 1.01 (inactive) | normalized growth (locus YDR335W, strain msn5, stronger effect = lower value): 1.01 (inactive) | normalized growth (locus YDR388W, stronger effect = lower value): 0.987 (inactive) | normalized growth (locus YDR392W, strain spt3, stronger effect = lower value): 0.594 (active) | normalized growth (locus YDR502C, strain sam2, stronger effect = lower value): 0.895 (active) | normalized growth (locus YEL003W, strain gim4, stronger effect = lower value): 1.02 (inactive) | normalized growth (locus YEL037C, strain rad23, stronger effect = lower value): 0.997 (inactive) | normalized growth (locus YEL061C, strain CIN8 (second series), stronger effect = lower value): 1.01 (inactive) | normalized growth (locus YEL061C, strain CIN8, stronger effect = lower value): 0.911 (active) | normalized growth (locus YER015W, strain faa2, stronger effect = lower value): 1 (inactive) | normalized growth (locus YER016W, strain bim1, stronger effect = lower value): 1.01 (inactive) | normalized growth (locus YER110C, stronger effect = lower value): 1.01 (inactive) | normalized growth (locus YER111C, strain swi4, stronger effect = lower value): 0.996 (inactive) | normalized growth (locus YER155C, strain BEM2 (second series), stronger effect = lower value): 0.98 (inactive) | normalized growth (locus YER155C, strain BEM2, stronger effect = lower value): 0.948 (inactive) | normalized growth (locus YER167W, strain BCK2, stronger effect = lower value): 0.937 (inactive) | normalized growth (locus YFR010W, strain ubp6, stronger effect = lower value): 1 (inactive) | normalized growth (locus YGL078C, strain dbp3, stronger effect = lower value): 0.943 (inactive) | normalized growth (locus YGL086W, strain mad1, stronger effect = lower value): 0.888 (active) | normalized growth (locus YGL167C, strain pmr1, stronger effect = lower value): 1.01 (inactive) | normalized growth (locus YGL173C, strain kem1, stronger effect = lower value): 1.01 (inactive) | normalized growth (locus YGL227W, strain vid30, stronger effect = lower value): 1.01 (inactive) | normalized growth (locus YGL240W, strain doc1, stronger effect = lower value): 0.998 (inactive) | normalized growth (locus YGL248W, strain PDE1, stronger effect = lower value): 0.952 (inactive) | normalized growth (locus YGL253W, strain hxk2, stronger effect = lower value): 1 (inactive) | normalized growth (locus YGR135W, strain pre9, stronger effect = lower value): 0.881 (active) | normalized growth (locus YGR252W, strain gcn5, stronger effect = lower value): 0.972 (inactive) | normalized growth (locus YHR013C, strain ard1, stronger effect = lower value): 1.03 (inactive) | normalized growth (locus YHR027C, strain rpn1, stronger effect = lower value): 1.01 (inactive) | normalized growth (locus YHR030C, strain SLT2, stronger effect = lower value): 0.905 (active) and 0.973 (inactive) | normalized growth (locus YHR079C, strain IRE1 (second series), stronger effect = lower value): 0.989 (inactive) | normalized growth (locus YHR079C, strain IRE1, stronger effect = lower value): 0.96 (inactive) | normalized growth (locus YHR094C, strain hxt1, stronger effect = lower value): 0.989 (inactive) | normalized growth (locus YHR129C, strain ARP1, stronger effect = lower value): 0.95 (inactive) | normalized growth (locus YHR142W, strain chs7, stronger effect = lower value): 0.981 (inactive) | normalized growth (locus YHR200W, strain rpn10, stronger effect = lower value): 0.968 (inactive) | normalized growth (locus YIL066C, strain RNR3, stronger effect = lower value): 0.9 (inactive) | normalized growth (locus YIL073C, strain SPO22, stronger effect = lower value): 0.91 (inactive) | normalized growth (locus YIL125W, strain kgd1, stronger effect = lower value): 0.934 (inactive) | normalized growth (locus YIR030C, strain dcg1, stronger effect = lower value): 0.979 (inactive) | normalized growth (locus YJL092W, strain hpr5, stronger effect = lower value): 0.998 (inactive) | normalized growth (locus YJL095W, strain BCK1 (second series), stronger effect = lower value): 1.01 (inactive) | normalized growth (locus YJL095W, strain BCK1, stronger effect = lower value): 0.808 (inactive) and 0.979 (inactive) | normalized growth (locus YJL115W, strain asf1, stronger effect = lower value): 1.01 (inactive) | normalized growth (locus YJL129C, strain trk1, stronger effect = lower value): 1 (inactive) | normalized growth (locus YJL134W, strain LCB3, stronger effect = lower value): 1.02 (inactive) | normalized growth (locus YJL154C, strain vps35, stronger effect = lower value): 1.01 (inactive) | normalized growth (locus YJL164C, strain tpk1, stronger effect = lower value): 0.994 (inactive) | normalized growth (locus YJL166W, strain qcr8, stronger effect = lower value): 0.978 (inactive) | normalized growth (locus YJL168C, strain set2, stronger effect = lower value): 0.978 (inactive) | normalized growth (locus YJL187C, strain SWE1 (second series), stronger effect = lower value): 0.971 (inactive) | normalized growth (locus YJL187C, strain SWE1, stronger effect = lower value): 1 (inactive) | normalized growth (locus YJR043C, strain POL32, stronger effect = lower value): 0.98 (inactive)
